# Measured values taken from PubChem BioAssay (NCI).
# About 83,000 compounds went through this panel and 20% of them were active in at least one assay; those are over-represented in the sample as a whole.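 Growth was measured after 48 h exposure to one concentration of compound in 96-well plates. Values under 10 count as active.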 Values without a mark were called inactive. Calls of active or inactive are those of the source.
# Tests used:
# Test in all cases: NCI-60 one-dose screen, 48 h (100 = growth as untreated, 0 = no growth, -100 = all killed)
# Conditions in all cases: 10 µM unless noted
# NCI-H23 lung = test system: NCI-H23 lung
# NCI-H226 lung = test system: NCI-H226 lung
# NCI-H322M lung = test system: NCI-H322M lung
# HOP-62 NSCLC = test system: HOP-62 NSCLC
# NCI-H460 lung = test system: NCI-H460 lung
# NCI-H522 lung = test system: NCI-H522 lung
# A549/ATCC NSCLC = test system: A549/ATCC NSCLC
# 786-0 renal = test system: 786-0 renal
# COLO 205 colon = test system: COLO 205 colon
# DU-145 prostate = test system: DU-145 prostate
# K-562 leukemia = test system: K-562 leukemia
# MALME-3M melanoma = test system: MALME-3M melanoma
# MDA-MB-231 breast = test system: MDA-MB-231 breast
# RXF 393 renal = test system: RXF 393 renal
# SF-268 CNS = test system: SF-268 CNS
# SF-295 CNS = test system: SF-295 CNS
# SF-539 CNS = test system: SF-539 CNS
# UACC-257 melanoma = test system: UACC-257 melanoma
# M14 melanoma = test system: M14 melanoma
Compound,growth (NCI-H23 lung),growth (NCI-H226 lung),growth (NCI-H322M lung),growth (HOP-62 NSCLC),growth (NCI-H460 lung),growth (NCI-H522 lung),growth (A549/ATCC NSCLC),growth (786-0 renal),growth (COLO 205 colon),growth (DU-145 prostate),growth (K-562 leukemia),growth (MALME-3M melanoma),growth (MDA-MB-231 breast),growth (RXF 393 renal),growth (SF-268 CNS),growth (SF-295 CNS),growth (SF-539 CNS),growth (UACC-257 melanoma),growth (M14 melanoma)
CN(C)c1nc(NCCNS(=O)(=O)c2ccc(C3=Nc4c(N)nc(N)nc4NC(c4ccc(Cl)cc4)C3)cc2)nc(Nc2ccc(F)cc2)n1 (configuration not stated),50.8%,54.7%,66%,80.3%,19.4%,40.1%,62.7%,24.3%,3.23% (active),64%,11.8%,14.6%,11.2%,20.1%,43.7%,48.5%,-51.1% (active),42.6%,11.6%
C=C1CC[C@@H]2[C@]3(C)COC(c4cn[nH]c4-c4cccc(Br)c4)O[C@@H]3CC[C@@]2(C)[C@@H]1C/C=C1/C(=O)OCC1O (some centres not stated),-94.5% (active),-88.4% (active),-0.559% (active),-58.3% (active),-68.9% (active),-56% (active),-17.4% (active),-95.5% (active),-58.3% (active),-85.5% (active),-2.18% (active),-74.5% (active),-47.3% (active),-90.8% (active),-22.7% (active),-78.6% (active),-97.8% (active),-72% (active),-75.7% (active)
N=C1N=C(SCc2nc3ccccc3[nH]2)NC(=O)/C1=C/c1ccc(Cl)cc1,98.8%,95.1%,103%,102%,102%,92.7%,109%,118%,110%,110%,110%,96.4%,92.8%,113%,112%,103%,102%,106%,108%
O=C(/C=C/Nc1ccc2oc(=O)ccc2c1)c1cc2cc(Br)ccc2oc1=O,98.8%,101%,104%,95.4%,114%,101%,101%,103%,131%,122%,110%,95.2%,94.1%,121%,107%,102%,97.4%,91.2%,99.4%
COc1ccc(-c2ccnc(SCc3cc4cc(OC)ccc4[nH]c3=O)n2)cc1,25.8%,39.4%,48.1%,34.7%,14.9%,11.8%,20.2%,44.1%,15.7%,43.7%,4.74% (active),36.7%,22.7%,7.02% (active),36.6%,17.5%,20.5%,38%,19.8%
Cc1nc(Nc2ncc(C(=O)Nc3c(C)cccc3Cl)s2)cc(N2CCN(CCCNC(=O)COc3ccc(C4CCC(=O)NC4=O)cc3)CC2)n1 (configuration not stated),68.8%,68.5%,20.8%,35.4%,95.8%,17%,33.4%,14.4%,10.3%,41.9%,9.96% (active),91.6%,-4.03% (active),-51.2% (active),43.6%,48.3%,7.74% (active),77.9%,60.2%
CC(C)(C)OC(=O)/C=C/c1cccc2c1C(=O)NC(C)(c1cc3cc(Cl)ccc3oc1=O)N2 (configuration not stated),53%,50.6%,60.9%,64%,43.9%,34.9%,27.4%,54.5%,19.4%,61.1%,17.1%,51.2%,67.1%,10.2%,51.4%,24.9%,66.7%,41.7%,49.3%
Cn1cc(-c2cc(N)n3nc(-c4cn(C)c5ncc(Br)cc45)cc3n2)c2cc(Br)cnc21,-31.1% (active),78%,69.1%,48.3%,-65.6% (active),51.2%,-22.3% (active),-40.8% (active),12.3%,5.43% (active),-41.6% (active),-66.6% (active),6.75% (active),23.1%,50%,-63.5% (active),-83.4% (active),60.3%,-64.7% (active)
